Compound activity from PubChem BioAssay.
aDG glyco act: alpha-DG glycosylation activation; 0.22% of 360,000 active; Pro5-aDG cells, alpha-DG glycosylation AlphaScreen (IIH6); 0% Pro5, 100% B10-LARGE cell signal; AID 624168; activation, % at 10 µM;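 active = activation of at least 8% versus controls, or a plate z-score of at least 8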;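 note: Pro5 are CHO cells carrying HIG-tagged alpha-DG that lacks glycosylation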
NR1D1 modulator: Rev-erb alpha (human) modulation | Rev-erbα–FITC-DNA binding, fluorescence polarization, 90 min | activity, % at 10 µM | 0.79% of 370,000 active | AID 1259318;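 active = activity above about 14%, limit read from the data; passing the limit was not always enough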;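 note: 0% = DMSO wells with 35 nM protein and 100% = DMSO wells with 750 nM protein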
EBNA-1 inhibitor: blocks EBNA-1 binding to DNA; 0.34% of 300,000 active; inhibition, % at 14.8 µM; EBNA-1 DNA binding, fluorescence polarization; AID 1950; in the data active = inhibition above about 28%
ZTA counter: counter-screen for EBNA-1 inhibitors: inhibitors of Epstein-Barr virus ZTA; P03206; ZTA-DNA binding, fluorescence polarization; inhibition, % at 11 µM; 0.15% of 320,000 active; in the data active = inhibition above about 33%
Target sequence (P03206 whole entry, looked up): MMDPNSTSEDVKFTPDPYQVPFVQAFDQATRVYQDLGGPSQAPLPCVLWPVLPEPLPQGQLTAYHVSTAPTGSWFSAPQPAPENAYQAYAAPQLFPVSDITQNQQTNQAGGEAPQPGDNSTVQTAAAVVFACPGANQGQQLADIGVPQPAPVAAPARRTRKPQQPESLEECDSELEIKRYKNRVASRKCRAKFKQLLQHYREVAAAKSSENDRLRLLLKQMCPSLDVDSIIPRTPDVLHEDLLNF
PG9 binder: PG9 antibody binding by small molecule | TR-FRET gp120-PG9 antibody binding | inhibition, % at 6.7 µM | 0.43% of 360,000 active; in the data active = inhibition above about 8.5%
NCF1 inh: blocks human p47phox regulatory protein of NADPH oxidases; P14598; p47phox/p22phox peptide binding, fluorescence polarization, 2 h; inhibition, % at 24.7 µM; 0.53% of 220,000 active; AID 1274;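 active = inhibition above about 30%, limit read from the data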;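 note: 0% = p47phox with labelled peptide and 100% = labelled peptide alone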
Target sequence (P14598 whole entry, looked up): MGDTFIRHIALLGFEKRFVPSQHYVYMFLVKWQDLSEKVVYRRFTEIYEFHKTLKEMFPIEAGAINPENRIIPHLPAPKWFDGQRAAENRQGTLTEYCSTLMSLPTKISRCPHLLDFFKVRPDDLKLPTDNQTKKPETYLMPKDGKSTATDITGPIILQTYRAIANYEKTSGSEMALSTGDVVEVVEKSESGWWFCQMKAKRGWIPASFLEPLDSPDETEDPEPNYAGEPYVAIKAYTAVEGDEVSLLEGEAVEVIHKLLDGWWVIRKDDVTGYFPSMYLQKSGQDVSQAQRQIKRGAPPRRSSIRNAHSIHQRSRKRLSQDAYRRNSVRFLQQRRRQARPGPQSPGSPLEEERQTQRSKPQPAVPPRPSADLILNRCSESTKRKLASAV
EBNA-1 confirm: EBNA-1 (EBV) inhibition, confirmation. 35% of 830 active. shares compounds with EBNA-1 inhibitor. Recombinant EBNA-1 DBD, Cy5-DNA fluorescence polarization. inhibition, % at 14.8 µM;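 active = mean inhibition across replicates above a set limit taken from the earlier primary screen, cut at about 28% in these data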;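 note: plate controls were EBNA-1 protein with DMSO for no effect and wells lacking EBNA-1 for full effect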
ZTA counter trip: ZTA (EBV) inhibition, triplicate counter-screen; shares compounds with EBNA-1 inhibitor; Zta-ZRE DNA binding, Cy5 fluorescence polarization; inhibition, % at 11.1 µM; 830 tested, under 10 active; AID 2328;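 active = mean inhibition over triplicates above a set limit taken from the primary EBNA-1 screen, cut at about 37% in these data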;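 note: purified full length Zta protein with Cy5 labeled ZRE DNA probe; 0% = Zta with DMSO and 100% = wells lacking Zta protein; inhibitors lower polarization by freeing the labeled DNA probe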
* hit, by the source's call; x = no result shown. An excerpt weighted towards active compounds, which were near 1.9% of everything screened.

SMILES | aDG glyco act | NR1D1 modulator | EBNA-1 inhibitor | ZTA counter | PG9 binder | NCF1 inh | EBNA-1 confirm | ZTA counter trip
O=C(OC12CCCN(C1)/C(=C/c1ccc(Cl)cc1)C2)c1ccc(Cl)cc1 (stereo not given) | x | -3 | x | x | x | x | x | x
O=C(Nc1cccc(-c2cnc3ccccc3n2)c1)c1ccccc1 | 0 | 5 | 40* | -5 | 2 | -4 | 7 | -3
Brc1ccc2[nH]c3c(c2c1)CCC3 | 0 | 6 | -8 | -7 | -1 | -8 | x | x
CO/C([O-])=N/c1c[n+](-c2ccc(Cl)cc2)no1 | 0 | -4 | 39* | 7 | -1 | -9 | -6 | -6
Cc1ccccc1OCc1nc(-c2ccc(NC(=O)c3ccc4c(c3)OCO4)cc2)no1 | 0 | 6 | 29* | 4 | 5 | -7 | 39* | 25
COc1ccc(S[C@]2(C(=O)N(C)C)CC(=O)N(c3ccccc3)[C@@H]2c2ccc(OC)cc2)cc1 | x | 6 | x | x | x | x | x | x
CCOc1ccc(CCNC(=O)c2cc3ccsc3n2C)cc1OC | x | -1 | x | x | x | x | x | x
COc1ccc(C#CCN(C)/C(N)=N/C(=O)OCc2ccccc2)cc1 | x | -3 | x | x | x | x | x | x
CCN(Cc1ccccc1)C(=O)C1C2C=CC3(CN(Cc4ccccc4)C(=O)C13)O2 (stereo not given) | x | -1 | x | x | x | x | x | x
Clc1ccc(/C=N/Nc2nnc(Cl)c3ccccc23)cc1 | 0 | -5 | 9 | -10 | -1 | 6 | x | x
C=CC[C@@H]1NN2C(=O)[C@@H](CCCC)[C@@H]3c4ccccc4C=NN3[C@@H]2c2ccccc21 | x | -3 | x | x | x | x | x | x
Cn1c(SCCc2ccccc2)nnc1-c1ccco1 | x | -1 | x | x | x | x | x | x
COc1ccc(Cc2nnc(NC(=O)c3ccc(OC)c(OC)c3)s2)cc1 | 0 | 3 | -5 | 0 | 8 | x | x | x
O=C(Nc1ccccc1)n1ccc2ccc(-c3ccc4cc[nH]c4c3)cc21 | x | 4 | x | x | x | x | x | x
COC(=O)[C@@]12CCCCC3=C1N(CCC3)C(=O)[C@H]2CC(=O)N1CCN(C(=O)c2ccco2)CC1 | x | 2 | x | x | x | x | x | x
COc1ccc(-n2c(SCC(=O)NCC3CCCO3)nc3c([nH]c4ccccc43)c2=O)cc1 (stereo not given) | 0 | -4 | 110* | 8 | 1 | x | 123* | -12
Cc1ccc(-n2c(SCC(=O)Nc3ccc(OCc4ccccc4)cc3)nnc2-c2cnccn2)cc1 | x | 2 | x | x | x | x | x | x
COc1ccc2[nH]cc(C(C)c3c[nH]c4ccccc34)c2c1 (stereo not given) | x | -2 | x | x | x | x | x | x
CCOC(=O)c1ccc(-c2csc(NC(=O)CN3CCC(C)CC3)n2)cc1 | 0 | 10 | 43* | -12 | 3 | x | 70* | -1
C=CCNC(=S)Nc1c(C(=O)OC)[nH]c2cc(OC)ccc12 | 0 | 3 | 29* | 15 | -2 | -23 | 7 | 1
Cc1ccc(-c2nc3ccccc3o2)cc1NC(=S)NC(=O)c1cccs1 | 0 | -11 | 36* | 5 | -1 | -49 | 16 | 1
Cc1cc(CSc2ccccc2)ccc1NC(=O)c1cccc([N+](=O)[O-])c1 | 0 | -6 | 28* | 5 | 0 | -20 | 13 | 15
O=C(CCN1C(=O)/C(=C/c2cccs2)SC1=S)NC1=NCCS1 | 0 | -5 | 34* | -4 | -2 | -28 | 0 | -5
O=C(N/C(=C\c1ccc(Br)cc1)c1nc2ccccc2[nH]1)c1ccco1 | 0 | -3 | 49* | 9 | -2 | -13 | 33* | 2
C=CCOc1cccc(C2/C(=C(/O)c3ccc(C)cc3)C(=O)C(=O)N2CCN2CCOCC2)c1 (stereo not given) | 0 | 2 | 9 | 3 | -2 | -8 | x | x
SMILES | aDG glyco act | NR1D1 modulator | EBNA-1 inhibitor | ZTA counter | PG9 binder | NCF1 inh | EBNA-1 confirm | ZTA counter trip
CCn1c(CSc2ncn[nH]2)nc2cc(C(=O)O)ccc21 | 0 | -3 | 6 | -11 | 1 | 16 | x | x
CCOC(=O)c1ccc(NC(=O)c2cccc(S(=O)(=O)N3c4ccccc4CC3C)c2)s1 (stereo not given) | 0 | 0 | 40* | -13 | 0 | -106 | 10 | -1
COc1ccccc1/C=C1\SC(=S)N(NS(=O)(=O)c2ccc(C)cc2)C1=O | 0 | -8 | 31* | -2 | 2 | x | -1 | 12
O=C(NN=Cc1ccc(-c2ccccc2)cc1)c1cc(-c2ccc(Cl)cc2)n[nH]1 | x | -12 | x | x | x | x | x | x
COc1cccc(N2CCN(S(=O)(=O)c3ccc(-c4cnc(C5CC5)o4)cc3)CC2)c1 | 0 | -4 | 91* | -5 | 1 | x | 84* | 2
CCOC(=O)[C@@H]1[C@H]2COc3cc(OC)ccc3[C@H]2N2C(=O)N(c3cccc(Cl)c3)C(=O)[C@]12C | 0 | x | 32* | 7 | x | x | 7 | -8
CC(C)CCNC(=O)CSc1nc2c(c(=O)[nH]1)CCC2 | x | -9 | x | x | x | x | x | x
COC(=O)C1CN(C2CC2)CCS(=O)(=O)N1Cc1cn(Cc2ccc(Cl)cc2)nn1 (stereo not given) | x | -3 | x | x | x | x | x | x
CCN(CC)CCCN(C(=O)c1ccccc1C)c1nc(-c2ccc(OC)cc2)cs1 | 0 | -2 | -4 | -29 | 0 | x | x | x
CO/N=C(/c1nonc1N)N1CCN(c2ccc([N+](=O)[O-])cc2)CC1 | 0 | -2 | 33* | -3 | 0 | -3 | 7 | 1
Cc1cc(C)c(C)c(S(=O)(=O)N2CCC(C(=O)OCC(=O)N3c4ccccc4NC(=O)C3(C)C)CC2)c1C | 0 | -3 | 6 | -21 | -2 | -55 | x | x
Cc1cccc(NC(=O)Cn2nnc(-c3ccccc3F)n2)c1C | x | -6 | x | x | x | x | x | x
Nc1c(C(=O)Nc2ccc3c(c2)OCCO3)nnn1Cc1cccc(F)c1 | 2 | 0 | 35* | 7 | 3 | x | 87* | 0
O=C1N=C(N2CCN(c3ccccc3)CC2)S/C1=C\c1cn[nH]c1-c1ccccc1 | -1 | -6 | 138* | 2 | 0 | -1 | 34* | 3
CC(=O)N1c2ccccc2Oc2cc3ccccc3cc21 | 1 | 1 | -3 | -10 | 1 | -5 | x | x
COC(=O)[C@]12C[C@H](CC(=O)NCCCN3CCCC3=O)C(=O)N(Cc3ccc(Cl)cc3Cl)C1=C[C@H](C(C)(C)C)O[C@@H]2C | x | 4 | x | x | x | x | x | x
CC(=O)CCc1c(C)nc2ccc(C(=O)O)cc2c1Cl | 0 | 5 | 31* | 8 | -2 | -13 | -13 | -22
